Compound activity from PubChem BioAssay.
A selection: hits, their analogues and other compounds. The true share with any hit is near 4.6%.
KLK7 zymogen act: proKLK7 zymogen activators, primary screen, biochemical, fluorescence intensity; 370,000 tested, 0.9% active; purified proKLK7, EDANS-DABCYL substrate fluorescence; 100% is mature enzyme control, 0% vehicle; Kallikrein-7 (Homo sapiens), P49862; AID 652039, 2013; activation, % at 7 µM;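 active = activation above the mean of all tested compounds plus 3 SD, computed per campaign excluding outliers beyond control limits, cut at about 13% in these data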
ADAM17 inh: ADAM17 inhibitors, primary screen, biochemical, QFRET; AID 720648, 2013; inhibition, % at 6.95 µM; 370,000 tested, 0.83% active; recombinant ADAM17, EDANS/DABCYL FRET peptide cleavage;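 active = inhibition above the mean of compounds lying between control limits plus 3 SD, set per campaign, cut at about 8.5% in these data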;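 also: 0% = DMSO-only wells as the low control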
Target sequence (P78536 215-824 limits assumed): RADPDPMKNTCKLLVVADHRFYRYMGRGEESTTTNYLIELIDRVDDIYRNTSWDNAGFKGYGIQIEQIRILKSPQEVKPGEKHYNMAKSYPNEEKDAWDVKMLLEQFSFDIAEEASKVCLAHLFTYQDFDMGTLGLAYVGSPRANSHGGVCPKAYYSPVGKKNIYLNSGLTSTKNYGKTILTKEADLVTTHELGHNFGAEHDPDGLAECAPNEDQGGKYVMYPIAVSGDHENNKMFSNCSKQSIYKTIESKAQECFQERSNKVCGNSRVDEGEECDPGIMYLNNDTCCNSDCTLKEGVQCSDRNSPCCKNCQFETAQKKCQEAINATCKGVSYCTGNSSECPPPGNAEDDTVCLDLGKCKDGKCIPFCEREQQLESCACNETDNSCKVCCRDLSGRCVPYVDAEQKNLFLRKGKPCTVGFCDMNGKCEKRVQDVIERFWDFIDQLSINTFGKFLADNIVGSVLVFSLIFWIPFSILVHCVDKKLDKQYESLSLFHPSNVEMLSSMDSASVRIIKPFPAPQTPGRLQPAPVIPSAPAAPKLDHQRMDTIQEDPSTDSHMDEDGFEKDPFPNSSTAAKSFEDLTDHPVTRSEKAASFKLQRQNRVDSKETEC
ADAM10 inh: human ADAM10 inhibitors, primary screen, biochemical, QFRET, HTS. Disintegrin and metalloproteinase domain-containing protein 10 (Homo sapiens), O14672. recombinant ADAM10, EDANS/DABCYL FRET peptide cleavage, 3 h. inhibition, % at 7 µM. 370,000 tested, 0.62% active;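 active = inhibition above a per-campaign cutoff equal to the mean of compounds falling between control-based bounds plus 3 SD, cut at about 20% in these data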;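 also: 0% = DMSO wells while the 100% control is not disclosed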
FAS TE block: FAS thioesterase domain inhibitors, primary screen, biochemical, fluorescence intensity, uHTS; 360,000 tested, 0.67% active; recombinant FAS-TE, OMFH fluorogenic substrate, fluorescence endpoint; AID 602261, 2012; inhibition, % at 15 µM;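 active = compounds whose normalised, plate-corrected inhibition of enzyme fluorescence in the single-dose primary screen is 50% or more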;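 also: 0% = DMSO with enzyme and 100% = substrate without enzyme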
NR3A LBD binder: binders of NR3A ligand-binding domain, primary screen, biophysical, differential scanning fluorimetry, uHTS; Glutamate receptor ionotropic, NMDA 3A (GRIN3A) ligand-binding domain; NR3A LBD differential scanning fluorimetry, Tm shift; 0% = protein alone, 100% = glycine-bound protein; Tm shift relative to glycine control, % at 25 µM; 340,000 tested, 2.5% active; AID 1259313, 2017;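 active = melting temperature shift of at least 10% of the positive control shift, at one fixed dose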
FAS-TE inh conf: FAS thioesterase domain inhibitors, confirmation, biochemical, fluorescence intensity, single concentration. shares compounds with FAS TE block. recombinant FAS-TE, OMFH fluorogenic substrate. inhibition, % at 15 µM. 2,300 tested, 45% active;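 active = compounds inhibiting the enzyme by at least 50% at 15 µM in any one of the replicates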;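 also: 0% = enzyme with DMSO only and 100% = wells lacking enzyme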
An asterisk follows results filed as active; i = inactive; . = no result shown.

SMILES	KLK7 zymogen act	ADAM17 inh	ADAM10 inh	FAS TE block	NR3A LBD binder	FAS-TE inh conf
CCCCC(=O)Nc1nc(-c2ccc(S(=O)(=O)N3CCOCC3)cc2)cs1	1	-12	-28	88*	0	91*
CCOC(=O)[C@@]12CN(C(=O)OC(C)(C)C)CC=C1N(Cc1ccc(OC)cc1)C(=O)[C@H]2CC(=O)NCc1ccc(C)o1	0	2	7	.	.	.
O=C(NCc1ccccc1)c1onc(CSc2ccc(Cl)cc2)c1C(=O)NCC1CC1	1	1	12	20	-6	.
CCn1c(=O)c(=O)n(CC)c2cc(S(=O)(=O)Nc3ccc(C)cc3)ccc21	0	-1	6	3	0	.
COc1ccc(/C=C/C(=O)OCC(=O)NCc2ccco2)c(OC)c1	0	-14	-27	-3	-2	.
N#Cc1cc(-c2ccc(Cl)cc2)cn(Cc2c(Cl)cccc2Cl)c1=O	-1	-10	-19	62*	-1	27
COc1ccc2c(c1)OC[C@H]1[C@H]2N2C(=O)c3cc(Br)ccc3NC(=O)[C@@]2(C)[C@H]1c1ccccc1	.	.	.	86*	-2	-4
O=C(O)c1cc(N=Nc2c(O)ccc3ccccc23)cc(C(=O)O)c1	0	-3	0	0	1	.
O=C(CSc1ccc([N+](=O)[O-])cn1)Nc1ccc2c(c1)OCCO2	0	3	11	85*	2	88*
Cc1cc(N2CCN(CC(C)(C)O)C[C@@H]2C)ccc1N1CCN(CC(C)(C)O)[C@@H](C)C1	1	-2	-9	.	.	.
O=[N+]([O-])c1cccc(NC(=S)NCCc2ccccc2)c1	0	6	5	65*	33*	57*
CC(C)CCN(C)C1CCN(C(=O)Nc2ccc(Cl)cc2)CC1	0	3	0	.	.	.
CC(C)(C)N1Cc2nnn(Cc3ccccc3)c2-c2cc(N3CCCC3)ccc2S1(=O)=O	-5	-16	-49	.	.	.
Cc1ccc(S(=O)(=O)N2C3CCCCC3O[C@H]2CC(=O)c2ccccc2)cc1 (stereo partly specified)	0	1	0	.	.	.
N#CCC1(O)C(=O)Nc2ccccc21 (stereo unspecified)	0	-1	-15	.	.	.
O=C(Cn1nnc(-c2ccccc2F)n1)Nc1ccc(Cl)cc1	-1	7	-2	.	.	.
Cc1nc(N2CCN(c3ccccn3)CC2)c2c(C)c(C(=O)Nc3c(F)cc(F)cc3Br)sc2n1	-96	1	4	47	-1	.
O=C(c1cc(Cl)ccc1F)N1CCCC(c2nc(-c3cccs3)no2)C1 (stereo unspecified)	-1	-1	-8	.	.	.
COc1ccc(-c2csc3ncnc(N4CCN(S(=O)(=O)c5cccc(Br)c5)CC4)c23)cc1	0	2	3	36	0	.
CC1=C(O)C(=O)C(c2c(C)cc(C)c(Br)c2C)=C(O)C1=O	0	-9	-15	68*	.	78*
COc1ccc(N2C(=O)NC3CC2(C)Oc2ccc(Br)cc23)cc1OC (stereo unspecified)	1	-3	12	59*	-1	74*
O=C(Nc1cccc(C(=O)O)c1)/C(=C/c1cccc([N+](=O)[O-])c1)NC(=O)c1cccc(Br)c1	-1	-3	-5	62*	-15	58*
COC(=O)CSc1nc2ccc(NC(=O)CSc3nnnn3Cc3ccccc3)cc2s1	0	0	-13	-9	-6	.
CC(=O)OCCCNc1cc(Sc2ccc(Cl)cc2)c2nonc2c1[N+](=O)[O-]	0	3	2	62*	-3	25
CCN1CCN(c2cc(C)c3cc(NC(=O)c4ccncc4)ccc3n2)CC1	-1	-2	-8	-10	0	.
SMILES	KLK7 zymogen act	ADAM17 inh	ADAM10 inh	FAS TE block	NR3A LBD binder	FAS-TE inh conf
N/C(=N\OC(=O)CCC1CCCCC1)c1ccc([N+](=O)[O-])cc1	-1	0	3	27	-4	.
O=C(NCc1ccco1)C1CCCN(S(=O)(=O)c2ccccc2[N+](=O)[O-])C1 (stereo unspecified)	0	1	-5	.	.	.
Cc1ccc(NC(=O)CCNC(=O)c2ccc([N+](=O)[O-])cc2)cc1C	0	3	5	64*	-5	69*
COC(=O)[C@@]12CCCCN1[C@H](c1ccc(-c3ccc(Cl)c(Cl)c3)c(OC)c1)[C@H]1C(=O)N(C)C(=O)[C@H]12	0	-5	-2	60*	-2	17
Cc1c(C(=O)N2CCc3ccccc3C2)oc2ccc(S(=O)(=O)N3CC(C)CC(C)C3)cc12 (stereo unspecified)	0	7	13	52*	-1	4
O=C(c1cc2cc3ccc(Cl)cc3nc2o1)N1CCCCCC1	.	.	.	62*	0	41*
O=C(Nc1cc(Oc2ccc(Cl)cc2)cc([N+](=O)[O-])c1)c1ccco1	0	2	0	56*	22*	45
COc1ccc([C@H]2OC(=O)C[C@@H]2C(=O)N2CCCCC2)cc1OC	0	-2	-1	.	.	.
COc1ccc(C(=O)NCCN2C(=O)C3C4C=CC(C4)C3C2=O)cc1OC (stereo unspecified)	1	0	1	.	.	.
COc1cc(OC)c(N(C)S(=O)(=O)c2cccc(C(=O)Nc3nccs3)c2)cc1Cl	-1	3	2	66*	-6	14
CCCCCCn1c(=O)c(F)cn(Cc2ccc(OC)c([N+](=O)[O-])c2)c1=O	0	0	5	58*	-15	57*
Cc1ccc(NC(=O)c2ccc(C)cc2)cc1	-1	-3	-9	-7	-11	.
CCCCCc1nc2sc3c(c2c(=O)n1NC(=O)c1ccc([N+](=O)[O-])cc1)CC(C)(C)OC3	0	6	10	78*	12*	63*
Cc1cc(C(=O)COC(=O)c2ccc(N)c([N+](=O)[O-])c2)c(C)n1-c1ccc2c(c1)OCO2	0	2	8	63*	-2	6
CC[C@@H]1/C(=C/c2ccccc2)N2C(=O)C[C@@H](c3ccccc3)N=C2N1Cc1ccc(OC)cc1OC	.	-4	-5	.	.	.
COCCn1c(SCc2cccc([N+](=O)[O-])c2)nc2ccccc2c1=O	0	1	5	51*	1	12
